Our source for the Potency and activity change, negative = inhibition values is PubChem BioAssay (NCATS).

Results filed as inconclusive are left out. Where a call stands in place of a potency, no number is given. A number with no mark means an inactive call. Active and inactive are the calls of the source. Calls follow the shape of the dose curve; as a rule, active = well fitted inhibition curve with a large enough effect; inconclusive = small, poorly fitted or top-dose-only effect; inactive = no such curve, though single readings can be large or run the other way.

Chain of Rap guanine nucleotide exchange factor 3 (Homo sapiens) (O95398 whole entry, looked up): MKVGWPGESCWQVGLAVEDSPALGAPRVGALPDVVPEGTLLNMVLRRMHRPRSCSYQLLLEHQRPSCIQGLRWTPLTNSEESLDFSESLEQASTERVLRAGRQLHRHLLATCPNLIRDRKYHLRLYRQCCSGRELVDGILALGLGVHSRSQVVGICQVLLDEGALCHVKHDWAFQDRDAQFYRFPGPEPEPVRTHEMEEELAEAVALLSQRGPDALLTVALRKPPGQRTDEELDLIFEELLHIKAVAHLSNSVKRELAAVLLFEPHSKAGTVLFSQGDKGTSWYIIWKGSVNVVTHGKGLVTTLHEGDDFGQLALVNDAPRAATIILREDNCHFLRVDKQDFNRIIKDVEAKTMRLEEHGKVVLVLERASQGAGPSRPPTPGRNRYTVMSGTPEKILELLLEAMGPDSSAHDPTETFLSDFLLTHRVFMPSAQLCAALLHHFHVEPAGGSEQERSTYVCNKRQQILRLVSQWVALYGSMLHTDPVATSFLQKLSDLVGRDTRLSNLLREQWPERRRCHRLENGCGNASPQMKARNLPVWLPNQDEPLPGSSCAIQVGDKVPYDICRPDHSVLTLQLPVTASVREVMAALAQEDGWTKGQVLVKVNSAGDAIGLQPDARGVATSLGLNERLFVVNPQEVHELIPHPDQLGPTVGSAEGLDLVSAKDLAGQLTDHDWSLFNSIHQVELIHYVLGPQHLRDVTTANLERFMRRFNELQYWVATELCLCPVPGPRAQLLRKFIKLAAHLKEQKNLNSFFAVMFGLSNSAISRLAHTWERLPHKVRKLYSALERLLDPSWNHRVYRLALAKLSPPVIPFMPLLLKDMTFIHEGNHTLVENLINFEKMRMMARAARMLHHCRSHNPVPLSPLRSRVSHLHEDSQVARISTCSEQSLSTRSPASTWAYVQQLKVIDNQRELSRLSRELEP

The target of this assay is Rap guanine nucleotide exchange factor 3 (Homo sapiens) (UniProt O95398). The assay is described as follows: Counterscreen qHTS for antagonist of cAMP-regulated guanine nucleotide exchange factor 3 (EPAC1) (AID 1645888). Particulars: Rap1B-BODIPY-GDP nucleotide exchange, fluorescence; series mostly up to 154 µM. An outline of the steps:
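Measured: fluorescence of BODIPY-GDP bound to Rap1B, which falls as exchange proceeds. Conditions include 50 uM competing GDP, 5 and 30 min reads, and a later cAMP challenge for antagonist detection.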
(A counterscreen serves to expose hits that act by an unwanted route or on another target.)
Take `CC(c1nc2ccccc2n1Cc1ccccc1)n1c(-c2cnccn2)nc2ccccc21` (stereo not given): the Potency result was “inactive”.
As to `Cc1ccc(NC(=O)CC2S/C(=N/N=C3\CCCc4ccccc43)NC2=O)cc1` (stereo not given), the activity change, negative = inhibition was -9.99% [at 30.8 µM].
As to `CCOC(=O)C1=CN(Cc2cccc(F)c2)S(=O)(=O)NC1c1ccc(Br)cc1F` (stereo not given), the Potency entry is “inactive”.
`CCOC(=O)c1cc2c(ccn2C)n1CC(=O)N1CCN(c2cccc(C(F)(F)F)c2)CC1`: the activity change, negative = inhibition is 12.9% [at 30.8 µM].
As for `CCOC(=O)c1ccc(NC(=O)c2c(NCc3cccs3)sc3c2CCCCC3)cc1`, the Potency result was “inactive”.
Turning to `S=c1[nH]nc(-c2cc(-c3ccccc3)n[nH]2)n1/N=C/c1cccc(Cl)c1`, the Potency entry is “inactive”.
With `CCc1ccc(/C=C2\SC(=S)N(CCCC(=O)Nc3ccccc3C(=O)O)C2=O)cc1`, the activity change, negative = inhibition was 0.611% [at 30.8 µM].
For the compound `Cc1noc(NS(=O)(=O)c2ccc(N/C=C\C(=O)c3cccc4ccccc34)cc2)c1C`, the Potency entry is “inactive”.
As for `O=C(O)CC/C(=C/c1cccc(NC(=O)c2ccccc2Cl)c1)c1nc2ccccc2s1`, the Potency result is “inactive”.
`CC(=O)c1ccc(OCc2nnn(CC(=O)NS(=O)(=O)c3ccc(C)cc3)c2-c2ccccc2)cc1`: the activity change, negative = inhibition was -5.72% [at 30.8 µM].
Take `O=S(=O)(c1ccc2c(c1)C(O)c1ccccc1CC2)C(F)(F)F` (stereo not given): the Potency result is “inactive”.
On the same count and under the same terms, the entry for `CCc1nc(Oc2cccc(F)c2)c2oc3ccccc3c2n1` is “inactive”.
In the case of `O=C(Nc1cccc(Cl)c1)Nc1ccccc1NS(=O)(=O)c1cccs1`, the activity change, negative = inhibition is -19.4% [at 30.8 µM].
On to `COc1ccc(/C=C2\C(=O)NC(=S)N2C(=O)c2ccc(F)cc2)cc1`, for which the Potency entry was “inactive”.
On the same count and under the same terms, then `O=C(COc1ccc(Cl)cc1)NC1=NN(c2ccccc2)C(=O)C1`, with “inactive”; and `Oc1ccc2ccccc2c1/C=N/c1nc2c(s1)CCCC2`, with “inactive”.
On the same count and under the same terms, then `CCOc1cc(CNc2ccc(O)cc2)cc(Cl)c1OCc1ccccc1`, with “inactive”.
Regarding `COc1ccc(/C=N/NC(=O)c2[nH]c3ccc(Br)cc3c2-c2ccccc2)c(C(=O)O)c1OC`, the activity change, negative = inhibition is 0.744% [at 30.8 µM].
For the compound `Cc1cc(/C=C2\SC(=S)NC2=O)c(C)n1-c1cccc(O)c1`, the Potency entry is “inactive”.
For the compound `C#Cc1ccc([C@@H]2C=C(C(=O)OCC=C)O[C@H](OCc3ccc(CO)cc3)C2)cc1`, the activity change, negative = inhibition is -8.75% [at 30.8 µM].
Take `Oc1ccc(NCc2cccc(OCc3ccccc3)c2)cc1`: the Potency entry is “inactive”.
Turning to `Fc1ccc(/C=C2\CCCC3=C2Nc2ncnn2C3c2ccc(F)cc2)cc1` (stereo not given), the activity change, negative = inhibition is -4.64% [at 30.8 µM].
Same read-out and setting: then `COc1cccc(/C=C2\SC(=S)NC2=O)c1OS(=O)(=O)c1ccc(NC(C)=O)cc1`, with -18.9% [at 30.8 µM].
With `CN(C)S(=O)(=O)c1ccc(N2CCCC2)c(C(=O)NCC2COc3ccccc3O2)c1` (stereo not given), the Potency result is “inactive”.
Consider `CC(CNC(=O)c1sc2ncccc2c1-n1cccc1)c1ccccc1` (stereo not given), for which the Potency result is “inactive”.
Same read-out and setting: then `Cc1cc(N2CCOCC2)ccc1/C=C1/SC(=O)NC1=O`, with “inactive”.
Still for that read-out and setting: the entry for `CC1=NN(c2ccccc2)C(=O)C1C(=O)c1cc([N+](=O)[O-])cc([N+](=O)[O-])c1` (stereo not given) is “inactive”.
As to `COc1ccc(NC(=O)Cn2ncc(Cl)c(Cl)c2=O)cc1S(=O)(=O)N1CCOCC1`, the activity change, negative = inhibition is 1.4% [at 30.8 µM].
Turning to `COc1ccccc1NC(=O)c1ccccc1NS(=O)(=O)c1cccs1`, the Potency result was “inactive”.
The same measure, in the same setting: then `O=C(Nc1ccccc1)C1=C(O)CC(c2ccc(Cl)cc2)N2CCN=C12` (stereo not given), with “inactive”.
`CCCCn1c(COc2cccc(OC)c2)nc2ccccc21`: the Potency entry was “inactive”.
Turning to `CCC(C)Cn1c(O)cc2nn(-c3nc4ccccc4s3)c(=O)c-2c1C` (stereo not given), the activity change, negative = inhibition is -16.7% [at 30.8 µM].
Consider `Cc1ccc(-n2nc3ccc(NC(=O)/C=C/c4ccco4)cc3n2)cc1C`, for which the Potency entry is “inactive”.
As for `COCCN1C(=O)c2[nH]nc(-c3ccccc3O)c2C1c1ccc(Cl)c(Cl)c1` (stereo not given), the Potency result is “inactive”.
Same read-out and setting: the entry for `COc1ccc(OC)c(NC(=O)C(C)Oc2ccc(Br)cc2)c1` (stereo not given) is “inactive”.
On the same count and under the same terms, then `CCc1nc2c(OCc3ccc(OC(F)F)cc3)cccn2c1N(C)C(=O)c1cccs1`, with “inactive”.
For the compound `Cc1cc(C)c(S(=O)(=O)c2ccccc2)c(OC(=O)c2c(F)cccc2F)n1`, the activity change, negative = inhibition was 8% [at 30.8 µM].
For the compound `COc1cc(OC)c(NC(=O)CN(C)S(=O)(=O)c2ccc(-c3ccc(=O)[nH]n3)s2)cc1Cl`, the Potency entry is “inactive”.
For the compound `O=C(O)c1ccc(N/N=C/c2ccc(-c3ccccc3Cl)o2)cc1`, the activity change, negative = inhibition is 1.4% [at 30.8 µM].
As to `COc1cn(-c2ccccc2)nc1C(=O)Nc1ccc(C)cc1Cl`, the Potency result was “inactive”.
